In PubChem BioAssay (NCI):
This is part of a sample that, as a whole, favours compounds with a hit. Of some 83,000 tested, about 20% had one in any assay.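 Values shown are percent growth following 48 h exposure of cells in 96-well plates to a single concentration of compound; below 10 was considered active.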 Values without a mark were called inactive. Calls of active or inactive are those of the source.

Legend:
Assay in all cases: NCI-60 one-dose screen, 48 h (100 = growth as untreated, 0 = no growth, -100 = all killed)
HCT-15 colon = details: 10 µM unless noted
HT29 colon = details: 10 µM unless noted
SNB-75 CNS = details: 10 µM unless noted
SNB-19 CNS = details: 10 µM unless noted
U251 CNS = details: 10 µM unless noted
PC-3 prostate = details: 10 µM unless noted
SK-MEL-5 melanoma = details: 10 µM unless noted
UACC-62 melanoma = details: 10 µM unless noted
LOX IMVI melanoma = details: 10 µM
SK-MEL-28 melanoma = details: 10 µM unless noted
SK-MEL-2 melanoma = details: 10 µM unless noted
EKVX NSCLC = details: 10 µM unless noted
SN12C renal = details: 10 µM unless noted
UO-31 renal = details: 10 µM unless noted
TK-10 renal = details: 10 µM unless noted
ACHN renal = details: 10 µM unless noted
CAKI-1 renal = details: 10 µM unless noted
A498 renal = details: 10 µM unless noted
MOLT-4 leukemia = details: 10 µM unless noted
CCRF-CEM leukemia = details: 10 µM unless noted

Row | Structure (SMILES) | growth (HCT-15 colon) | growth (HT29 colon) [%] | growth (SNB-75 CNS) [%] | growth (SNB-19 CNS) [%] | growth (U251 CNS) [%] | growth (PC-3 prostate) [%] | growth (SK-MEL-5 melanoma) | growth (UACC-62 melanoma) [%] | growth (LOX IMVI melanoma) [%] | growth (SK-MEL-28 melanoma) [%] | growth (SK-MEL-2 melanoma) [%] | growth (EKVX NSCLC) [%] | growth (SN12C renal) [%] | growth (UO-31 renal) [%] | growth (TK-10 renal) [%] | growth (ACHN renal) [%] | growth (CAKI-1 renal) [%] | growth (A498 renal) | growth (MOLT-4 leukemia) | growth (CCRF-CEM leukemia)
1 | CCCCc1ccc2nc(NC(=O)OC)[nH]c2c1 | 7.85% (active) | 12.2 | 65.1 | 14.7 | 22.2 | 22.5 | -49.2% (active) | 41 | 25.2 | 58.8 | 44.4 | 60.3 | 34.5 | 36.1 | 57.6 | 39.2 | 19.5 | -5.63% (active) | -18.9% (active) | 
2 | CCOc1ccncc1[N+](=O)[O-] | 110% | 107 | 101 | 125 | 96.9 | 106 | 106% | 100 | 99.6 | 102 | 104 | 104 | 110 | 99.9 | 104 | 115 | 103 | 121% | 102% | 109%
3 | C#CC(O)c1ccccc1 (stereo unspecified) | 103% | 105 | 103 | 104 | 97.2 | 97.3 | 97.8% | 103 | 103 | 109 | 106 | 103 | 104 | 101 | 99.5 | 104 | 103 | 94.2% | 99.4% | 
4 | O=[N+]([O-])c1ccc2[nH]c(=S)n(/C=C(/c3ccc(Cl)cc3Cl)S(=O)(=O)Cc3ccc(Cl)cc3Cl)c2c1 | 101% | 98.9 | 108 | 102 | 98.1 | 94.7 | 101% | 101 | 98.6 | 110 | 102 | 92.9 | 94.6 | 97.2 | 101 | 98.1 | 97.4 | 103% | 98.3% | 103%
5 | Cc1ccc(S(N)(=O)=O)cc1Cl | 104% | 104 | 91.8 | 107 | 103 | 99.3 | 103% | 105 | 114 | 108 | 103 | 125 | 106 | 94.5 | 107 | 107 | 101 | 106% | 96.6% | 102%
6 | CCCCN(C=S)CCCC | 98.1% | 102 | 87.4 | 94.3 | 90.3 | 91.5 | 101% | 96.4 | 106 | 96.2 | 91.8 | 103 | 97.5 | 93.5 | 98.4 | 95.7 | 95.2 | 91.4% | 91.4% | 95.7%
7 | Nc1ncnc2c1ncn2C1OC(CO)C2OC21 (stereo unspecified) | 108% | 101 | 106 | 118 | 95.7 | 95.8 | 101% | 100 | 99.2 | 111 | 95.2 | 105 | 95.7 | 100 | 99 | 116 | 106 | 85.4% | 111% | 105%
8 | CCNC(=O)OCCc1c2ccccc2nc2ccccc12 | 104% | 103 | 81.3 | 111 | 97 | 43.9 | 104% | 99.1 | 88.4 | 97.7 | 111 | 115 | 119 | 92.2 | 132 | 94.1 | 121 | 111% | 76.4% | 73.7%
9 | C=C1C(=O)C2CCN1CC2 | 105% | 89.8 | 89.2 | 105 | 100 | 101 | 104% | 97.3 | 98.9 | 95.6 | 105 | 103 | 101 | 89.1 | 99.9 | 86.8 | 92 | 97.6% | 78.2% | 
10 | O=C(c1ccccc1O)N1CCCC1 | 99.2% | 93 | 88 | 97.2 | 89.8 | 84.4 | 105% | 100 | 99.7 | 98.5 | 92.9 | 97.5 | 102 | 91.9 | 96.5 | 94.4 | 94.8 | 91.9% | 98.6% | 100%
11 | CCOC(OCC)C(=O)c1ccccc1 | 104% | 92.7 | 94.1 | 103 | 95 | 85 | 96.1% | 111 | 95.4 | 104 | 88.8 | 109 | 101 | 82.6 | 84.1 | 99.3 | 107 | 94% | 124% | 99.8%
12 | CSCCC(NC(=O)C(Cl)Cl)C(=O)O (stereo unspecified) | 102% | 100 | 85.6 | 107 | 90.9 | 89 | 99.8% | 95.8 | 98.4 | 97 | 102 | 90.2 | 97.5 | 96.3 | 94.1 | 101 |  | 108% | 90.5% | 97.7%
13 | CC(C)(CC(=O)O)CC(=O)O | 105% | 101 | 90.2 | 99.2 | 109 | 101 | 97.7% | 98.7 | 104 | 99.2 | 107 | 97.4 | 97.2 | 94 | 96.5 |  | 97.7 | 93.7% | 100% | 105%
14 | COc1ccc(-c2csc(NC(=O)Nc3nc(-c4ccc(OC)cc4)cs3)n2)cc1 | 86.5% | 104 | 99.2 | 96.6 | 79.5 | 67.4 | 29.3% | 81.3 | 83.6 | 99 | 116 | 72.3 | 93.6 | 75.4 | 99.8 | 90.1 |  | 96.3% | 34.8% | 76%
15 | Cn1c(=O)c2[nH]c(CCCCC(=O)O)nc2n(C)c1=O | 107% | 110 | 95.3 | 114 | 106 | 92.4 | 108% | 102 | 99.4 | 118 | 111 | 131 | 104 | 105 | 98.4 |  | 106 | 113% | 102% | 75.6%
16 | Clc1ccc(/C=C/c2ccccn2)cc1 | 89.5% | 111 | 72.5 | 96.3 | 81.1 | 81.4 | 101% | 106 | 98.6 | 99 | 103 | 76.3 | 108 | 78.1 | 99.3 | 103 |  | 77.3% | 86.9% | -56% (active)
17 | O=C(OCc1ccccc1)n1nnc2ccccc21 | 104% | 106 | 90.2 | 112 | 99.2 | 104 | 105% | 94.4 | 99.6 | 101 | 108 | 98.2 | 97 | 94.9 | 107 |  | 93.1 | 124% | 116% | 111%
18 | Cc1ccc(O)c(N)c1 | 106% | 112 | 87.7 | 101 | 103 | 94.7 | 103% | 81.5 | 105 | 122 | 112 | 136 | 107 | 87.9 | 127 |  | 215 | 127% | 123% | 78.7%
19 | Nc1nc(N)nc(N2CCCCC2)n1 | 107% | 98.2 | 118 | 115 | 101 | 99.5 | 100% | 104 | 104 | 114 | 100 | 107 | 102 | 87.4 | 91.6 |  | 104 | 89.6% | 107% | 
20 | Cc1ccnc(Nc2nc3ccccc3[nH]2)n1 | 101% | 100 | 109 | 112 | 103 | 101 | 105% | 113 | 97.9 | 115 | 105 | 104 | 104 | 104 | 113 | 106 |  |  | 92.4% | 93.3%
